Screens deposited in PubChem by National Center for Advancing Translational Sciences (NCATS).
Rows were chosen to be rich in hits. Some 18% of all compounds tested hit in one or more screens of this group.
DT40 TDP1 no CPT: qHTS for Inhibitors of human tyrosyl-DNA phosphodiesterase 1 (TDP1): qHTS in cells in absence of CPT. 420,000 tested, 15% active. Potency, µM (series often up to 46.2 µM), without a hit: at the highest dose activity change, negative = growth inhibition, most hits filed as inhibitors. DT40 Tdp1-/- hTDP1 cells, no CPT, ATP luminescence, 48 h; further: potency means the concentration at half of the fitted maximal effect; nearly all actives have a fitted effect of over 55% in size
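No-CPT arm: Tdp1-/-;hTDP1 DT40 cells (400/well) plus compounds, incubated ≥48 hr at 37 °C. Readout CellTiter-Glo luminescence.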
RORgamma inh: ROR gamma (mouse) transcription inhibition. 310,000 tested, 5.4% active. Drosophila S2 Gal4-RORgamma UAS-luciferase reporter, 20 h. AID 2551. Potency, µM (top dose mostly 53.6 µM), without a hit: at the top dose activity change, negative = inhibition, most hits filed as inhibitors. P51450; further: potency means the concentration at half of the fitted maximal effect; nearly all actives have a fitted effect of over 60% in size
Target sequence (P51450 whole entry, looked up, the tested form may be a part): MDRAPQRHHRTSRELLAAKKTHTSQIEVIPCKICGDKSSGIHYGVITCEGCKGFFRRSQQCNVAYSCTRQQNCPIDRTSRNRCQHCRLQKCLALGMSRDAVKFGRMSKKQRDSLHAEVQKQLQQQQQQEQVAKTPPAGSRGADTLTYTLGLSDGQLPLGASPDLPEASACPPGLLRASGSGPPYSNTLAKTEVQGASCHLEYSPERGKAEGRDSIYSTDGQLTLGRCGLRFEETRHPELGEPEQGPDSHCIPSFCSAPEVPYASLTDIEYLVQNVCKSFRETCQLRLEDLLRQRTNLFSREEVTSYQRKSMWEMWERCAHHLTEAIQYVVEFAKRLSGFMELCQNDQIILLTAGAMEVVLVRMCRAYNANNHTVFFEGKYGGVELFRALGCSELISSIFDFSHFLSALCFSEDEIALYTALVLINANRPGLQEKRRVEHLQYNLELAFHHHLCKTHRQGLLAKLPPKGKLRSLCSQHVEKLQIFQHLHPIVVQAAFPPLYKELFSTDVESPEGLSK
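A Gal4/UAS one-hybrid system in insect cells: metallothionein-promoter Gal4–ROR gamma fusion plus Photinus luciferase reporter. Copper sulfate 700 uM final, 20 hr ambient incubation, luminescent detection after 10 min with reagent.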
LDHA inh: blocks human lactate dehydrogenase A | purified LDHA, NADH/diaphorase-resazurin fluorescence; stronger effect = lower value | P00338 | activity change, % (values are at about 110 or 230 µM) | 480,000 tested, 0.15% active | AID 1347041; in the data active means activity change below about -30%; inconclusive means mostly about -25% to -30%;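 further: plate controls were DMSO wells for no effect and wells without enzyme for full effect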
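Enzyme activity of human lactate dehydrogenase 5 (2 nM; 0.06 mM NADH, 0.2 mM pyruvate, 5 min, RT) is measured via a resazurin/diaphorase fluorescence readout of residual NADH.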
VP16 counter: inhibits Gal4-VP16 luciferase reporter, ROR gamma counter-screen. Potency, µM (series often up to 53.6 µM), for the others: top-dose activity, negative = inhibition, usual class: inhibitors. Drosophila S2 Gal4-VP16 UAS-luciferase, luminescence, 20 h. AID 2546. 310,000 tested, 3.5% active;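 further: Gal4-VP16 expression switched on by copper sulfate through the metallothionein promoter; potency means the concentration at half of the fitted maximal effect; nearly all actives have a fitted effect of over 50% in size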
IL-1B inflam inh: inflammasome signaling inhibition, IL-1 beta readout. THP-1 LPS/ATP IL-1B secretion, AlphaLISA, 16 h; stronger effect = lower value. activity change, % at 57.5 µM. 360,000 tested, 4.7% active; in the data active means activity change below about -50%; inconclusive means mostly about -30% to -49%
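Secreted IL-1B measured by AlphaLISA bead assay after 16 h compound exposure of THP-1 cells; compounds (final up to 57.5 uM) added 1 h before LPS (250 ng/mL) and ATP (1.25 mM) stimulation; lower signal means less secretion.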
DT40 TDP1 CPT: growth inhibition of DT40 Tdp1-/-;hTDP1 cells with camptothecin (screen for TDP1 inhibitors). AID 686979. 420,000 tested, 12% active. Potency, µM (titrated, usually from 46.2 µM), for the others: top-dose activity change, negative = growth inhibition, usual class: inhibitors. chicken DT40 Tdp1-/-;hTDP1 cells + 20 nM CPT, ATP luminescence, 48 h; further: potency means the concentration at half of the fitted maximal effect; nearly all actives have a fitted effect of over 55% in size
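Chicken DT40 Tdp1-/- cells stably complemented with human TDP1 were seeded at 400 cells/well in medium containing 20 nM camptothecin, exposed to pin-transferred compounds, and grown at 37 °C for at least 48 hr. Viability was read as ATP luminescence.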
Active calls of the source: *; i = inactive; u = inconclusive; x = not tested or not shown; [ ] = another dose, or the depositor's remark. Unless noted, the call rests on the fitted dose curve; in most records, active means well fitted curve in the direction sought with a large enough effect; inconclusive means small, poorly fitted or top-dose-only effect, or another doubt; inactive means no such curve, though single readings can be large; an effect the other way counts as inactive or inconclusive. Unless noted, on the % scale 0 is the no-effect control and ±100 the full control effect.

SMILES	DT40 TDP1 no CPT	RORgamma inh	LDHA inh	VP16 counter	IL-1B inflam inh	DT40 TDP1 CPT
CCOc1cccc(C2c3[nH]c4ccccc4c3CCN2C(=O)c2ccccc2F)c1 (stereo not drawn)	16.4µM*	x	-0.3	x	x	u
CCc1nc2c(cnn2-c2ccc(Cl)cc2)c(=O)n1-c1ccc2c(c1)OCCO2	18.4µM*	-3.4%	-0.9	7.3%	12.1	u
CCCN(CCC)CCCNC(=O)c1cc2c(=O)n(C)c3ccccc3c2n1C	25.9µM*	-35.1%	2.3	7.6%	-64.9*	u
O=C(CCS(=O)(=O)c1nc(-c2cccs2)cc(C(F)(F)F)n1)Nc1cccc(O)c1	5.17µM*	x	-2.4	x	x	2.31µM*
C=CCN(CC=C)c1nc2ccccc2nc1C(C#N)C(=O)OCCOC (stereo not drawn)	u	-25.9%	13.5	-3.2%	u	20.6µM*
O=Cc1c(-c2ccccc2)no[n+]1[O-]	x	x	-0.4	x	x	x
CCOc1ccc(CCNC(=O)c2c3c(nc4ccccc24)C(=O)N(C2CCCCC2)C3)cc1	20.6µM*	x	-16.7	x	x	16.4µM*
CC(C)Oc1ccc(C(=O)N2CCN(c3nc4sc5c(c4c(=O)n3C)CCCC5)CC2)cc1	x	x	9.5	x	x	x
COc1cccc(C=NNc2nc3ccccc3s2)c1OC	u	x	-3.2	x	25.4	1.8%
Cc1ccc(Cl)cc1N1CCN(c2cccc[n+]2C)CC1	25.9µM*	-2.8%	-15.6	-8.0%	-10.5	u
CCC(C)Oc1cccc(C(=O)Nc2ccccc2N2CCOCC2)c1 (stereo not drawn)	18.4µM*	-1.2%	0.3	-6.6%	-5.9	u
CS(=O)(=O)Nc1cccc(NC(=O)C2Cc3c(-c4ccccc4)ccnc3O2)c1 (stereo not drawn)	7.31µM*	x	-2.9	x	-2.5	10.3µM*
O=C(Nc1ccc(-c2csc(Nc3ccccc3)n2)cc1)c1ccccc1	20.6µM*	21.6%	0.1	7.9%	35.1	25.9µM*
Cc1ccc2nc(C)c(C(=O)NCc3cccnc3OC(C)C)cc2c1	x	x	6.4	x	x	x
Cc1ccc(Cl)cc1NC(=O)CN1CCN(S(=O)(=O)c2cccs2)CC1	x	x	4.0	x	x	x
Nc1nc2c(c(=O)[nH]1)C(c1ccccc1)C1=C(N2)c2ccccc2C1=O (stereo not drawn)	-18.3%	2.4%	-0.2	1.2%	13.9	-21.2%
Cc1cccc(-n2ncc3c2CCCC3NC(=O)c2ccc[n+]([O-])c2)c1C (stereo not drawn)	u	34.1%	-1.0	u	20.4	11.6µM*
CCOC(=O)c1cnc2c(C)cc(C)cc2c1Nc1ccc(O)cc1	x	x	-0.6	x	x	x
FC(F)Oc1ccc(NC(=S)NN2CCOCC2)cc1	-0.3%	-2.0%	-2.8	17.5%	7.4	-4.0%
O=C1c2ccccc2-c2onc3ccc(N4CCCC4)c1c23	25.9µM*	u	11.8	-9.5%	u	u
Cc1cnc(NC(=O)Cn2ccc3ccc(Br)cc32)s1	x	x	6.5	x	x	x
CC(C)(C)C(=O)O/N=C(\N)c1ccc(Oc2cc(Cl)cc(Cl)c2)c([N+](=O)[O-])c1	u	14.8%	-2.2	1.6%	-60.7*	u
O=C(CN1C(=O)N/C(=C\c2cccn2-c2cccc(C(=O)O)c2)C1=O)Nc1cccc(Cl)c1	x	x	-22.3	x	x	x
Cc1ccc(NC(=O)Nc2nnc(N(C)Cc3ccccc3)s2)c(C)c1	u	x	3.7	x	x	-22.7%
Cc1ccc2nc(/C(C#N)=C\c3ccc(O)cc3)[nH]c2c1	x	x	-7.4	x	x	x
SMILES	DT40 TDP1 no CPT	RORgamma inh	LDHA inh	VP16 counter	IL-1B inflam inh	DT40 TDP1 CPT
Nc1ccc(N2CCN(c3ccc(Cl)c(Cl)c3)CC2)cc1	9.2µM*	-22.5%	0.6	-8.0%	-5.6	11.6µM*
CCOc1ccc(CCN2CN(C3CCCCC3)CNC2=S)cc1OCC	18.4µM*	2.82µM*	-4.4	8.91µM*	22.4	u
O=C1c2ccc(Oc3cccc([N+](=O)[O-])c3)cc2C(=O)N1c1ccccn1	u	-3.3%	0.8	-8.6%	2.4	u
Cc1ccc(OCc2nc(-c3ccccc3OCC(=O)N3CCCCCC3)no2)cc1	x	x	4.2	x	x	x
COc1cc(-c2nnc(NC(=O)CCS(=O)(=O)c3ccccc3)o2)cc(OC)c1OC	14.6µM*	x	2.4	x	-54.7*	16.4µM*
COc1ccccc1N1CCN(c2nc(CNC(=O)c3ccc4c(c3)OCO4)nc3ccccc23)CC1	13µM*	x	x	x	x	18.4µM*
Cc1ccc2c(CN3CCN(c4cccc(Cl)c4)CC3)cc(=O)oc2c1	x	x	-9.9	x	x	x
Cc1ccc(OCC(=O)N2CCCCC2)c(Br)c1	-3.6%	32.8%	-2.2	0.1%	4.9	-2.5%
OCCOCCNc1ncnc2sc(-c3ccccc3)cc12	u	4.7%	-1.1	u	-17.7	u
Cc1cc(C(=O)OCC(=O)Nc2ccc(F)c(F)c2F)c2ccccc2n1	x	x	-1.9	x	x	x
Cc1sc2nc(SCc3ccc(F)cc3)n(CCCN3CCOCC3)c(=O)c2c1C	x	x	-6.5	x	x	x
COC(=O)c1cc(C(=O)Nc2nnc(CC(C)(C)C)s2)cc([N+](=O)[O-])c1	u	8.91µM*	-5.5	8.91µM*	16.0	0.3%
Cc1ccc(N2C(=O)C3C4C=CC(CNC(=S)Nc5ccc(F)cc5)(O4)C3C2=O)cc1 (stereo not drawn)	18.4µM*	4.47µM*	-3.1	3.98µM*	6.1	u
CSc1nc2[nH]c3c(c2c2ncnn12)CCCC3	u	u	-3.2	2.4%	-12.9	14.6µM*
CCc1ccc(CNC(=O)c2ccc(-n3c(C)cc4c3CCC(C)C4)cc2)cc1 (stereo not drawn)	20.6µM*	x	1.7	x	x	16.4µM*
O=C(N/N=C/c1oc(O)c2ccccc12)c1ccccc1O	6.8%	u	1.8	-0.8%	0.0	4.0%
CC(=O)N1CCc2c(sc3c2c(=O)n(Cc2ccccc2)c(=O)n3Cc2ccc(Cl)cc2)C1	29.1µM*	x	1.2	x	x	u
O=C(CSc1nc(-c2ccc3c(c2)OCO3)nc2cc(=O)[nH]n12)NCCc1ccccc1	x	x	-3.6	x	x	x
CCOc1ccccc1C(=O)NCC(=O)NNC(=O)CN(C)S(=O)(=O)c1ccc(Cl)cc1	11.6µM*	x	-1.4	x	-3.7	20.6µM*
CC(C)C(C)NC(=O)COc1ncnc2ccc(Br)cc12 (stereo not drawn)	x	x	3.8	x	x	x
Cc1cc(OCC(=O)NC(C)(C)C)ccc1Cl	-13.0%	2.1%	-1.6	6.5%	0.1	-12.0%
O=C1CCc2cc(S(=O)(=O)NCc3ccccc3)cc3c2N1CCC3	x	x	-7.4	x	x	x
CCOC(=O)N1CCC(N2CCCC(C(=O)c3cc(F)ccc3OC)C2)CC1 (stereo not drawn)	u	-15.8%	-7.4	-0.1%	-10.2	-10.9%
O=C(O)c1cc(N=Nc2ccc([N+](=O)[O-])cc2)ccc1O	x	-0.6%	x	-10.9%	x	x
CCOC(=O)CNC(=O)CSc1nc2cccnc2n1Cc1ccccc1	-10.0%	6.7%	-5.7	-2.7%	0.0	-9.0%
